Reference: PubChem BioAssay (NCI)
This is part of a sample that, as a whole, favours compounds with a hit. Of some 79,000 tested, about 15% had one in any assay. Calls of active or inactive are those of the source. Rule as the data show it: active = growth inhibition above about 70%; inactive = the rest.

Assays:
[1] = NCI Yeast Anticancer Drug Screen. Data for the rad50 strain (AID 155);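 also: 0% = growth of vehicle-only cultures of the same strain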; settings: S. cerevisiae rad50 strain growth inhibition; at 50.0 µM; hits give high values
Summary of the method: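 Compounds were tested on a yeast strain with an engineered DNA damage repair alteration; the reported value is growth inhibition normalised to vehicle treatment.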

[2] = NCI Yeast Anticancer Drug Screen. Data for the mec2-1 strain (AID 157); settings: S. cerevisiae mec2-1 strain, at 50.0 µM, hits give high values
Summary of the method: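 Growth inhibition is read against vehicle-treated controls after compound exposure of the mec2-1 yeast strain, which is defective in DNA damage repair or cell cycle control.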

[3] = NCI Yeast Anticancer Drug Screen. Data for the sgs1 mgt1 strain (AID 161);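 also: 0% = growth of cultures given vehicle only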; settings: S. cerevisiae sgs1 mgt1 strain, at 50.0 µM, hits give high values
Summary of the method: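 Compounds are added to genetically altered yeast, and growth is compared with cultures given vehicle alone to give percent inhibition.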

[4] = NCI Yeast Anticancer Drug Screen. Data for the cln2 rad14 strain (AID 165);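 also: 0% = growth equal to vehicle treated cultures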; settings: S. cerevisiae cln2 rad14 strain, at 50.0 µM, hits give high values
Summary of the method: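 Growth inhibition, relative to vehicle-treated controls, is the read-out. The test organism is a yeast strain with defined genetic alterations, cln2 rad14.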

[5] = NCI Yeast Anticancer Drug Screen. Data for the bub3 strain (AID 167); settings: S. cerevisiae bub3 mutant strain, at 50.0 µM, hits give high values
Summary of the method: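 Growth of a checkpoint-deficient yeast mutant is measured after compound exposure. Values represent inhibition relative to vehicle.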

[6] = NCI Yeast Anticancer Drug Screen. Data for the mlh1 rad18 strain (AID 175); settings: S. cerevisiae mlh1 rad18 strain growth inhibition; at 50.0 µM; hits give high values
Summary of the method: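 Cells of a genetically altered yeast strain, deficient in DNA damage repair, were treated with compound. Their growth was then compared with that of vehicle-treated cultures to give inhibition.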

Measured: growth inhibition

COc1cc2c(cc1O)C(Cc1ccccc1)N(C)CC2O (configuration not stated)
inactive: [1] -12.6% | [2] -4.7% | [3] -4% | [4] -5.7% | [5] -7.55% | [6] 0%

C=CCN(CC=C)CCNc1cc(C)nc(Nc2nc3ccc(Cl)cc3[nH]2)n1
active: [1] 90.6% | [3] 93.2% | [4] 82% | [6] 91.5%
inactive: [2] 50.4% | [5] 24.9%

CNCCCN1CCCCC1
inactive: [1] 31.8% | [2] 16% | [3] 22.4% | [4] 6.3% | [5] -4.4% | [6] 13.6%

O=C(OC1COC(n2c(=O)oc3cc(Br)c(Cl)cc32)C(OC(=O)c2ccccc2)C1OC(=O)c1ccccc1)c1ccccc1 (configuration not stated)
inactive: [1] 4.55% | [2] -2.25% | [3] -8.15% | [4] -3.05% | [5] 4.85% | [6] 14.4%

Nc1cc(Cl)c([N+](=O)[O-])cc1O
inactive: [1] 6.2% | [2] 18.4% | [3] 5.55% | [4] -66.2% | [5] 5.05% | [6] -12%

N#Cc1ccc(Oc2ccc(C#N)cc2)cc1
inactive: [1] 12.2% | [2] -19.6% | [3] -8.45% | [4] 18.4% | [5] -0.4% | [6] -1.1%

COc1ccc(S(=O)(=O)N/N=C/c2cc(I)cc([N+](=O)[O-])c2O)cc1
inactive: [1] 15.1% | [2] 0.6% | [3] 9.85% | [4] 8% | [5] -3.85% | [6] 2.5%

COC1=CCC=C(C(C)(C)C)C1
inactive: [1] -45.8% | [2] -22.6% | [3] -10.5% | [4] -32.1% | [5] -12.2% | [6] 21.7%

COc1ccc(Cl)cc1NC(=O)Nc1ccc(S(N)(=O)=O)cc1
inactive: [1] 9.7% | [2] 8% | [3] 4.85% | [4] 18.1% | [5] 19.1% | [6] 9.65%

CCOC(=O)c1cccc2ncccc12
inactive: [1] -1.6% | [2] 9.35% | [3] -2.8% | [4] -28.2% | [5] -9.05% | [6] 10.8%

Cc1cn(C2CC(N(C)O)C(CO)O2)c(=O)[nH]c1=O (configuration not stated)
inactive: [1] -16.8% | [2] -27% | [3] -8.15% | [4] -34.7% | [5] -12.3% | [6] -58.9%

CCOC(=O)CN1CN(CCc2ccccc2)CC(C)(C)C1OCC (configuration not stated)
inactive: [1] 37.1% | [2] 31.6% | [3] 43.4% | [4] 20.6% | [5] 41.2% | [6] 39.5%

CCCCCCCN(CCCCCCC)CC(O)c1c(OC)c2ccccc2c2ccccc12 (configuration not stated)
inactive: [2] 34.4% | [5] 24.9%
active: [1] 94.8% | [3] 96.2% | [4] 93% | [6] 93.7%

O=C(c1ccccc1)C(c1ccccc1)S(=O)(=O)N1CCOCC1 (configuration not stated)
inactive: [1] 1.3% | [2] 13.3% | [3] 2.85% | [4] -13.1% | [5] -11.6% | [6] -7.65%

O=C1Nc2ccccc2N=NN1CCCl
inactive: [1] 22.2% | [2] 6.4% | [3] -2.85% | [4] 1.85% | [5] -7.3% | [6] -18.4%

O=C(NN1C(=O)C(Cl)C1c1ccccc1Cl)c1ccccc1O (configuration not stated)
inactive: [1] -48.1% | [2] -35.9% | [3] -49.1% | [4] -5.55% | [5] -21% | [6] -36%

CCOC(=O)C(CCC#N)(CCC#N)C(C)=O
inactive: [1] -8.5% | [2] -1.65% | [3] -4.7% | [4] -64.8% | [5] 0.15% | [6] 15.1%

O=c1[nH]c(=O)c2nnoc2[nH]1
inactive: [1] 12.4% | [2] 7.65% | [3] 4.55% | [4] -20.2% | [5] 7.4% | [6] -16.5%

COc1cccc2c1C1(O)C2CCCC12OCCCO2 (configuration not stated)
inactive: [1] -26.3% | [2] -10.3% | [3] -50% | [4] 6.5% | [5] -29.4% | [6] -31.2%

CC(=O)Nc1ccc(S(=O)(=O)/C(=C\c2ccc(Cl)o2)c2ccc([N+](=O)[O-])o2)cc1
inactive: [2] 56.8% | [4] 57.5% | [5] 61.4%
active: [1] 90.1% | [3] 92.9% | [6] 92.7%

NS(=O)(=O)c1cc2c(cc1Cl)NC(Cc1ccccc1)NS2(=O)=O (configuration not stated)
inactive: [1] -20.7% | [2] -4.55% | [3] -9.45% | [4] -7.2% | [5] 0.2% | [6] 18.4%

CC1(C)CCc2cc3c(O)c(-c4ccccc4)c(=O)oc3cc2O1
inactive: [1] -9.45% | [2] 2.15% | [3] -0.65% | [4] -17.2% | [5] -5.75% | [6] 7.45%

Brc1cccc(-c2nnc(-c3ccccc3)o2)c1
inactive: [1] -4.15% | [2] -11.7% | [3] -8.4% | [4] -41.5% | [5] -0.4% | [6] -12.1%

CN(C)CCCNc1nc2cc(Cl)ccc2o1
inactive: [1] -7.1% | [2] -9.85% | [3] -5.7% | [4] -38.6% | [5] 6.7% | [6] -2.4%

COC(=O)C1=C(C(=O)OC)C2C=CC1C1C(Cl)=C(Cl)C21 (configuration not stated)
inactive: [1] -12% | [2] -0.95% | [3] -10.7% | [4] 21.2% | [5] 33.6% | [6] -34%

C=CCOc1cc2c(cc1Cc1cc(OC)c(OC)c(OC)c1)OCO2
inactive: [1] 22.9% | [2] -20.8% | [3] 49.6% | [4] 9.85% | [5] 37.6% | [6] 55.2%

N#CC(C(=O)CCC(=O)Nc1ccc(Cl)c(Cl)c1)c1ccc(Cl)cc1 (configuration not stated)
inactive: [1] -12.9% | [2] -29.9% | [3] 18.1% | [4] 15.4% | [5] 8.4% | [6] -2.2%

CCCCCCCCCCC/C(C)=N/Nc1ccc([N+](=O)[O-])cc1[N+](=O)[O-]
inactive: [1] 5.65% | [2] -5.15% | [3] 2.15% | [4] 11.8% | [5] -0.2% | [6] -13%

O=c1[nH]c2cc(Cl)ccc2nc1/C=C(\O)c1ccco1
inactive: [1] 7.55% | [2] -10.4% | [3] -16.1% | [4] 10.3% | [5] -33.6% | [6] 13.3%

O=[N+]([O-])c1ccc(Cl)c(OCCCBr)c1
active: [6] 70.3%
inactive: [1] 10.3% | [2] 39.5% | [3] 48.6% | [4] 14.9% | [5] 57.2%

C[C@@H]1C(=O)CC2(O)[C@@]13C[C@@H](OC(=O)[C@@H]3O)[C@@H](C)[C@@]21COC1=O (some centres not stated)
inactive: [1] 13.8% | [2] 14.2% | [3] -20.6% | [4] -6.65% | [5] -28.1% | [6] -47.1%

COc1ccc(N2C(=O)C3c4[nH]c5ccc(F)cc5c4C4CCC(C(C)(C)C)CC4C3C2=O)cc1 (configuration not stated)
inactive: [1] -7.05% | [2] -2.3% | [3] 1.55% | [4] 7.45% | [5] -3.2% | [6] 22.1%

O=C(O)C1CCN(C(=O)Cc2ccccc2)CC1
inactive: [1] -12.5% | [2] -1.95% | [3] -2.15% | [4] -5.6% | [5] 0.05% | [6] -14.7%

OC1(C#Cc2ccccc2)c2ccccc2C(O)(C#Cc2ccccc2)c2ccccc21 (configuration not stated)
inactive: [1] 9.95% | [2] -11.8% | [3] 1.6% | [4] 14.1% | [5] -10.3% | [6] 10.1%

COC(=O)C(CSSCC(C(=O)NC(Cc1ccccc1)C(=O)NCC(=O)OC(C)(C)C)N1C(=O)CCC1=O)NC(=O)OCc1ccccc1 (configuration not stated)
inactive: [1] -29.2% | [2] 11.4% | [3] -5.45% | [4] -45.4% | [5] -51.4% | [6] 18.9%

COc1ccc2nc(NC(=O)C(=O)C(C#N)c3ccc(CC#N)cc3)sc2c1 (configuration not stated)
inactive: [1] -4.3% | [2] 11.4% | [3] 4.5% | [4] -4.85% | [5] 0.15% | [6] -5.75%

O=C(O)C(Br)C(Br)C(=O)Nc1cccc(C(F)(F)F)c1 (configuration not stated)
inactive: [1] 17.4% | [2] -5.55% | [3] 14.9% | [4] 0.6% | [5] -2.15% | [6] 24.4%
